Hit rate of the full screen: of about 86,000 compounds, about 1,200 (1.4%) were called active. The sample holds actives, similar compounds and a random draw of the others, so the mix is not that of the screen. Unmarked numbers belong to inactive results. Cut-off read from the data, not from the text of the source: active = activity above about 200%; inactive = the rest.
Biological target: Estrogen receptor (Homo sapiens) (UniProt P03372)
Assay: enhancers of ERα–SRC-1 coactivator binding, primary screen, biochemical, TR-FRET, ERα LBD, low estradiol (AID 639);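 note: binding measured in presence of low estradiol as agonist stimulus; 0% = peptide alone without receptor and 100% = receptor with peptide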
Details: TR-FRET ERalpha-LBD/SRC-Cy5 coactivator binding, 2 h; at 25.6 µM; active compounds read high; 100 = basal binding, no effect

Sequence of Estrogen receptor (Homo sapiens) (P03372 whole entry, looked up, the tested form may be a part): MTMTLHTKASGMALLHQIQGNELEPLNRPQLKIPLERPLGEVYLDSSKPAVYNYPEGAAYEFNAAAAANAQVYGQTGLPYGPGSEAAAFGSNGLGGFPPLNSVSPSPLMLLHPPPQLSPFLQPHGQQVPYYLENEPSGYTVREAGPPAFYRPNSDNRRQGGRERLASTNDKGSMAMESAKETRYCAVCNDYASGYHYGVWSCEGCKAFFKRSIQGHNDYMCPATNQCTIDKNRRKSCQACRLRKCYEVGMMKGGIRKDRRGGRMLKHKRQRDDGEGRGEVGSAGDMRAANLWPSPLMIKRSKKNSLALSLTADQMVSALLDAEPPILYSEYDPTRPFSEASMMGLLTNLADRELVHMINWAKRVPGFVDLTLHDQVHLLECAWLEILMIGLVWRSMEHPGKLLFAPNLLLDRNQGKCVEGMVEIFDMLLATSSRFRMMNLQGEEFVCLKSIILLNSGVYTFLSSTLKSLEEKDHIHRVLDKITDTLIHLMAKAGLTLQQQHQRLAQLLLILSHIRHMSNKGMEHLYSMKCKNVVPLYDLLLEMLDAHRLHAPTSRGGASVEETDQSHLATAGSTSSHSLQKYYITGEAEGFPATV

SMILES | coactivator binding (% of control)
COc1ccc(-c2nn3c(-c4ccccc4)nnc3s2)cc1OC | 123%
Cc1nc(SCC(=O)Nc2cc(C)on2)c2c(C)c(C)sc2n1 | 565% [fluorescence artefact?] (active)
Fc1ccc(-c2nnc3sc(-c4ccc5c(c4)OCO5)nn23)cc1 | 258% (active)
O=C(NCCCN1CCCCCC1)C1CC(=O)N(C2CCCC2)C1 (stereo not drawn) | 688% [fluorescence artefact?] (active)
COc1ccc(N2CCN(C(=O)CCc3nc(-c4ccc(C)cc4)no3)CC2)cc1 | 106%
CCSc1nc(-c2ccc(OC)cc2)cc(-c2ccc(OC)cc2)c1C#N | 371% [fluorescence artefact?] (active)
CNC(=S)N1N=C(c2ccccc2)CC1c1ccc(Br)cc1 (stereo not drawn) | 171%
CC(C)OCCCNC(=O)C1CC(=O)N(C2CCCCCCC2)C1 (stereo not drawn) | 80.7%
Cc1cccc(OCCCC(=O)Nc2ccc(S(=O)(=O)N3CCCC3)cc2)c1 | 94.6%
O=C(NCc1ccccc1)C1CCCN(S(=O)(=O)c2cccs2)C1 (stereo not drawn) | 91.1%
Cc1ccc(NC(=O)CSc2nnc(-c3cnccn3)n2Cc2ccco2)cc1C | 335% (active)
Cc1ccc(-n2nc3cc(Cl)c(NC(=O)c4ccco4)cc3n2)cc1 | 112%
CCOC(=O)c1nnn(-c2nonc2-n2cccc2)c1CN1CCC(C(=O)OCC)CC1 | 114%
CCSc1nnc(NC(=O)Cc2ccccc2OC)s1 | 246% [fluorescence artefact?] (active)
Cc1nc(N2CCN(c3ncccn3)CC2)c2oc3ccccc3c2n1 | 207% [fluorescence artefact?] (active)
CCc1ccc(CNC(=O)C2CC(=O)N(CCc3ccc(C)cc3)C2)cc1 (stereo not drawn) | 115%
COc1ccc(NC(=O)CC2COc3ccccc3O2)c(OC)c1 (stereo not drawn) | 104%
c1ccc(CCn2nnnc2CN2CCN(C3CCCC3)CC2)cc1 | 110%
COC(=O)c1ccccc1NC(=O)Cc1ccccc1OC | 120%
O=C(Nc1nc2ccc(S(=O)(=O)N3CCCC3)cc2s1)C1CCCO1 (stereo not drawn) | 103%

SMILES | coactivator binding (% of control)
Cn1c(=O)c2c(ncn2CC(COCc2ccccc2Cl)OCc2ccccc2Cl)n(C)c1=O (stereo not drawn) | 112%
CN(C)c1ccc(CNC2C3CC4CC(C3)CC2C4)cc1 (stereo not drawn) | 105%
O=C(CSc1nnc(-c2ccc(NS(=O)(=O)c3ccccc3)cc2)o1)NCC1CCCO1 (stereo not drawn) | 103%
c1ccc(-c2noc(-c3cccs3)n2)nc1 | 118%
CCN(CC)C(=O)CSc1ncnc2c1cnn2-c1ccccc1 | 117%
N#CC(=C1SC=CS1)c1nc(-c2ccccc2)cs1 | 206% (active)
Cc1ccc(OCC(=O)Nc2ccc(-c3nnc(-c4ccco4)o3)cc2)cc1 | 172%
COc1ccc(OC)c(C(=O)CSc2nnc(-c3cccs3)o2)c1 | 125%
CCOC(=O)c1c(N=CN(C)C)c(C#N)c2n1CCCC2 | 111%
C/C(=N\NS(=O)(=O)c1ccc(Br)cc1)c1cccs1 | 101%
Cc1cccc(C(=O)Nc2ccccc2N2CCN(c3ccc(F)cc3)CC2)c1 | 97.2%
CCN1C(=O)/C(=C\N2CCN(c3cccc(Cl)c3)CC2)SC1=S | 413% [fluorescence artefact?] (active)
COCCCNC(=O)CN1CCN(Cc2ccccc2Cl)C1=O | 107%
CCOc1ccc(NC(=O)C2CCCN(C(=O)Nc3ccccc3)C2)cc1 (stereo not drawn) | 106%
COc1ccc(-c2ccc(-c3noc(-c4ccncc4)n3)c(OC)n2)cc1 | 107%
CCOc1cc(-c2cc(-c3ccc(OC)cc3)nc(N)c2C#N)ccc1O | 146%
CC1Cc2ccccc2N1C(=O)c1cc2sccc2n1Cc1ccccc1 (stereo not drawn) | 200%
Cc1cc(C)c2nc(N3CCCC3)c(C#N)cc2c1 | 101%
CCCCCCC12CCC(C(=O)O)(CC1)CC2 | 104%
COc1ccc(CC(=O)Nc2ccc(-c3nnc(-c4ccc(C)cc4)o3)cc2)cc1 | 359% [fluorescence artefact?] (active)

SMILES | coactivator binding (% of control)
CCOC(=O)c1c(C)oc2cc(Br)c(OCC(N)=O)cc12 | 156%
O=S(=O)(NCCNS(=O)(=O)c1ccccc1)c1ccccc1 | 108%
CCOC(=O)c1nnn(-c2nonc2OC)c1-c1ccccc1 | 102%
N=c1c2c3c(sc2nc2n1CCCCC2)CCCC3 | 113%
CC(N)C12CC3CC(CC(O)(C3)C1)C2 (stereo not drawn) | 105%
Cc1cccc2cc(C#N)c(N3CCCC3)nc12 | 109%
Cc1nc(SCC(=O)Nc2cc(C)on2)c2c3c(sc2n1)CCCC3 | 128%
Cc1cccc(-c2nc3c(c(SCC(=O)N4CCOCC4)n2)CCCC3)c1 | 94.4%
COc1ccc(C(c2nnnn2C2CCCCC2)N2CCN(c3ccccc3F)CC2)cc1 (stereo not drawn) | 87.6%
CC(NC(=O)C1CCC(CNc2c(N3CCOCC3)c(=O)c2=O)CC1)c1ccccc1 (stereo not drawn) | 98.1%
Cc1cccc(NC(=O)c2sc3nc4c(c(-c5ccco5)c3c2N)CCC4)c1 | 104%
CC(=O)c1ccc(S(=O)(=O)N2CCN(c3nc4c(C)c(C)ccc4cc3C#N)CC2)cc1 | 225% [fluorescence artefact?] (active)
O=C(CSc1nnc(-c2cnccn2)n1Cc1ccco1)c1ccc(Cl)c(Cl)c1 | 137%
CCOc1ccc(NC(=O)Nc2cc(C)on2)cc1 | 107%
CCOC(=O)C1=C(c2ccccc2)O/C(=C(/C(=O)OC)C(F)(F)F)S1 | 360% [fluorescence artefact?] (active)
OC(COc1ccc2ccccc2c1)Cn1cncn1 (stereo not drawn) | 100%
Cc1cc(Cl)c(S(=O)(=O)N(C)C)cc1OCC(N)=O | 103%
CC1CCC(NC(=O)c2ccc(N3CCCC3=O)cc2)CC1 (stereo not drawn) | 143%

From PubChem BioAssay AID639 (Emory University Molecular Libraries Screening Center, 2007)
